This is an account of results in ChEMBL document CHEMBL1157539, “Thousands of chemical starting points for antimalarial lead identification” (Nature, 2010).

For the first test, the system named is Plasmodium falciparum. Description: GSK_TCMDC: Inhibition of Plasmodium falciparum 3D7 in whole red blood cells, using parasite LDH activity as an index of growth. Test compounds present at 2uM. It is filed as functional.
As for `CC(C)(CNC(=O)[C@@H]1CCCN(CCOc2ccc(F)c(F)c2)C1)c1nc(-c2ccc(Cl)c(O)c2)c(-c2ccncc2)[nH]1.Cl`, the Inhibition is 100%.

`COc1ccc(CNCc2cccc(-c3cccc(-c4nc5cccc(C)c5[nH]4)c3)c2)cc1.O=C(O)C(F)(F)F` yielded an Inhibition of 100%.

In the case of `Cl.O=C(c1ccc(Cl)cc1)C1CCN(CCCOc2ccc3c(c2)CCNCC3)CC1`, the Inhibition is given as 93%.

With `O=C(Nc1cccc(-c2ccc(NCCCN3CCCC3)nc2)c1)c1ccccc1`, the Inhibition is 100%.

Regarding `CS(=O)(=O)CCNc1nccc(N2CCc3ncnc(Nc4ccc(OCc5cccc(F)c5)c(Cl)c4)c3C2)n1`, the Inhibition is 100%.

On to `COc1nc2c(CCN3CCC(NCc4ccc5c(n4)NC(=O)CO5)CC3)c(Cl)cnc2cc1F.Cl`, for which the Inhibition is recorded as 99%.

Turning to `CCCOc1ccc(C=C(CC(=O)O)c2nc3ccccc3s2)cc1OCC`, the Inhibition was found to be 89%.

Molecule `Cc1ccc(CN(Cc2ccc(C(=O)N(C)C)cc2)Cc2ccc3c(c2)OCCO3)cc1C` gave an Inhibition of 91%.

Consider `CS(=O)(=O)c1ccc(CNCc2cccc(-c3cccc(-c4nc5cc(F)ccc5[nH]4)c3)c2)cc1.O=C(O)C(F)(F)F`, for which the Inhibition is recorded as 100%.

Molecule `COc1cc2nc(N3CCC(CNCc4ccc(-c5ccc(C(F)(F)F)cc5)cc4)CC3)nc(N)c2cc1OC` returned an Inhibition of 99%.

`CN1CCN(c2nsc3ccc(-c4ccc(NC(=O)Nc5ccccc5)cc4)cc23)CC1.O=C(O)C(F)(F)F` returned an Inhibition of 100%.

For another test, the system named is Plasmodium falciparum. Description: GSK_TCMDC: Inhibition of Plasmodium falciparum Dd2 in whole red blood cells, using parasite LDH activity as an index of growth. Test compounds present at 2uM. It is filed as functional.
Take `Cl.Oc1ccc(Cc2cc(Oc3c(I)cc(CCc4ncc[nH]4)cc3I)ccc2O)cc1`: the Inhibition came out at 32%.

On to `O=C(NCCNc1ccnc(Nc2ccc(F)cc2)n1)c1cc2ccccc2s1`, for which the Inhibition was 34%.

In turn, `COc1ccc(C2CC(=O)C3=C(C2)NC(C)=C(C(=O)OC2CCCC2)C3c2cccc(O)c2)cc1OC` (stereo unspecified) came in with an Inhibition of 98%.

As for `CCOc1cc(C(=O)NCCN(C(C)C)C(C)C)ccc1-c1nc2cc(Cl)ccc2[nH]1`, the Inhibition worked out at 90%.

Consider `CC(=O)N1N=C(c2ccccc2)Sc2c1nc(-c1ccc(Cl)cc1)n2C(C)=O`, for which the Inhibition was 18%.

Regarding `O=C1C2C(c3ccc(Cl)c(Cl)c3)N3CC(OCc4ccccc4)CC3(C(=O)O)C2C(=O)N1c1ccc(Br)cc1` (stereo unspecified), the Inhibition was found to be 86%.

`O=C1CN(C(=O)CCC2CCCC2)C(c2ccc(F)cc2)c2cc(F)ccc2N1` (stereo unspecified) had an Inhibition of 75%.

As to `CCc1cc2c(=O)c(-c3nc(C)cs3)c([C@H](N)Cc3ccc(O)cc3)oc2cc1O.O=C(O)C(F)(F)F`, the Inhibition came to 19%.

Turning to `Cc1c(S(=O)(=O)Nc2ccc3nccc(N4CC(C)NC(C)C4)c3c2)sc2ccc(Cl)cc12.Cl` (stereo unspecified), the Inhibition worked out at 0%.

Take `N#Cc1cc([N+](=O)[O-])ccc1-n1nc(-c2cccc(Cl)c2)n(CC2CCCO2)c1=S` (stereo unspecified): the Inhibition is 89%.

Take `Cl.c1cc(-c2cc3ccc(C4=NCCN4)cc3[nH]2)ccc1C1=NCCN1`: the Inhibition was determined as 99%.

Consider `Cc1nc(NC2=NCN(CCCN3CCOCC3)CN2)nc2c(C)cccc12`, for which the Inhibition turned out to be 62%.

The molecule `Cn1nc(-c2cccc(CN[C@@H]3CCc4ccc(O)cc43)c2)c2cnc(NC3CCCC3)nc21` registered an Inhibition of 76%.

`CCC(C)NS(=O)(=O)c1ccc2nc(Nc3ccc(C)c(Cl)c3)n([C@H](C)C(C)(C)C)c2c1` (stereo partly specified) returned an Inhibition of 100%.

In the case of `c1ccc([C@H]2CN3CCSC3=N2)cc1` [LEVAMISOLE], the Inhibition is reported as 1%.

`CCCN(CCC)CCCN(CCCN(CCC)CCC)c1cc(C)nc(Nc2ccc(Cl)cc2)n1.Cl`: the Inhibition was determined as 100%.

For the molecule `Cl.O=S(=O)(NCCCN1CCOCC1)c1ccc2nccc(Nc3ccc(Oc4ccccc4)cc3)c2c1`, the Inhibition stood at 92%.

Regarding `CCN(CC)CCCC(C)Nc1c(-c2ccc(C)cc2)cnc2ccccc12` (stereo unspecified), the Inhibition is reported as 65%.

`C#CCOc1ccc(N2C(N)=NC(N)=NC2(C)C)cc1.Cl` gave an Inhibition of 0%.

`CC(=O)Nc1cccc(-c2cnc(N)c3cc(-c4ccc5c(c4)OCO5)ccc23)c1` showed an Inhibition of 93%.

Turning to `COc1cccc(CNC(=O)c2cc(CNCc3ccccc3)ccc2-c2cccc(CNCc3ccc(-c4ccccc4)cc3)c2)c1.O=C(O)C(F)(F)F`, the Inhibition amounted to 15%.

`CN1CC=C(c2csc3ccc(NC(=O)Nc4ccc(-c5ccncc5)c5ccccc45)cc23)CC1`: the Inhibition turned out to be 99%.

The molecule `Cl.NC(=O)N1CCN(Cc2ccc(Br)cc2)CC1` showed an Inhibition of 0%.

`COc1ccccc1C1CC(c2ccc(Br)cc2)=NN1C(=O)c1ccccc1` (stereo unspecified): the Inhibition came to 59%.

As to `COc1ccc(CCNC(C)Cc2ccc(C(=O)Nc3ccc(CC(C)NCCc4cccc(Cl)c4)cc3)cc2)cc1` (stereo unspecified), the Inhibition is recorded as 89%.

`CCCCC(=O)Nc1ccc(Nc2nc(C)cc(N3CCCC3)n2)cc1` gave an Inhibition of 67%.

Molecule `COc1cc2c(cc1OC)C(c1ccc(Br)cc1)CN(C)CC2.Cl` (stereo unspecified) had an Inhibition of 0%.

For the molecule `O=C(/C=C/c1ccc(Cl)c(Cl)c1)NCCCCCN1CCC(NC(=O)c2cccc(Cl)c2)CC1`, the Inhibition worked out at 23%.

Molecule `CCN(C(=O)c1ccc(NC(=O)c2cccs2)cc1)c1nc2c(C)cccc2s1` yielded an Inhibition of 85%.

As to `CC(C)(CNC(=O)[C@@H]1CCCN(CCOc2ccc(F)c(F)c2)C1)c1nc(-c2ccc(Cl)c(O)c2)c(-c2ccncc2)[nH]1.Cl`, the Inhibition amounted to 77%.

With `COc1ccc(CNCc2cccc(-c3cccc(-c4nc5cccc(C)c5[nH]4)c3)c2)cc1.O=C(O)C(F)(F)F`, the Inhibition amounted to 60%.

Take `Cl.O=C(c1ccc(Cl)cc1)C1CCN(CCCOc2ccc3c(c2)CCNCC3)CC1`: the Inhibition was found to be 23%.

`O=C(Nc1cccc(-c2ccc(NCCCN3CCCC3)nc2)c1)c1ccccc1`: the Inhibition turned out to be 21%.

With `CS(=O)(=O)CCNc1nccc(N2CCc3ncnc(Nc4ccc(OCc5cccc(F)c5)c(Cl)c4)c3C2)n1`, the Inhibition amounted to 100%.

In turn, `COc1nc2c(CCN3CCC(NCc4ccc5c(n4)NC(=O)CO5)CC3)c(Cl)cnc2cc1F.Cl` had an Inhibition of 40%.

Take `CCCOc1ccc(C=C(CC(=O)O)c2nc3ccccc3s2)cc1OCC`: the Inhibition is on record as 84%.

As to `Cc1ccc(CN(Cc2ccc(C(=O)N(C)C)cc2)Cc2ccc3c(c2)OCCO3)cc1C`, the Inhibition was determined as 87%.

Regarding `CS(=O)(=O)c1ccc(CNCc2cccc(-c3cccc(-c4nc5cc(F)ccc5[nH]4)c3)c2)cc1.O=C(O)C(F)(F)F`, the Inhibition is 84%.

On to `COc1cc2nc(N3CCC(CNCc4ccc(-c5ccc(C(F)(F)F)cc5)cc4)CC3)nc(N)c2cc1OC`, for which the Inhibition worked out at 100%.

Turning to `CN1CCN(c2nsc3ccc(-c4ccc(NC(=O)Nc5ccccc5)cc4)cc23)CC1.O=C(O)C(F)(F)F`, the Inhibition is 98%.

By Inhibition is commonly meant the drop in the measured response relative to a control, in per cent.
